D1 potentiator: enhances dopamine response at the human D1 receptor; HEK293 TREx D1 cells, calcium flux, dopamine EC20 potentiation; actives 0.036% (n = 360,000); potentiation, % at 10 µM; P21728; in the data active means potentiation above about 30%
TRHR ag: agonists of human TRH receptor. P34981. TRHR cells, calcium flux fluo-8, FDSS agonist mode. activation, % at 2 µM. actives 0.18% (n = 360,000)
Target sequence (P34981 whole entry, looked up): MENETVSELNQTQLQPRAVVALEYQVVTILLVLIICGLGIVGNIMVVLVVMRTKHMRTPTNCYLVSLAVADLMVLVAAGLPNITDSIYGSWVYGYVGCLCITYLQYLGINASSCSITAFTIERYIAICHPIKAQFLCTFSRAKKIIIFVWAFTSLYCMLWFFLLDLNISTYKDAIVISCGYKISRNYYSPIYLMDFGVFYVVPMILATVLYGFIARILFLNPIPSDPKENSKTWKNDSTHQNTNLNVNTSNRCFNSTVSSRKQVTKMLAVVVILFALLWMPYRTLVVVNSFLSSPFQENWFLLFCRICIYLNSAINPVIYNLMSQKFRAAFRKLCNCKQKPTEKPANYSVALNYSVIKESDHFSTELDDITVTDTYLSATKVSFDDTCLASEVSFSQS
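Fluo-8-loaded TRHR cells; 10 s baseline, compound added, kinetic Ca2+ fluorescence read 1/s, agonist mode.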
Epigenetic reg: derepresses silenced GFP reporter in murine cells | murine LDR cells, GFP reporter derepression, 30 h | actives 0.2% (n = 280,000) | Potency, µM (doses to about 53.9 µM), most hits filed as activators | AID 1865; active means well fitted activation curve with a large enough effect; inconclusive means small, poorly fitted or top-dose-only effect; further: nearly all actives have a fitted effect of over 60% in size
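Derepression of a silenced CMV-GFP reporter in murine LDR cells is scored by enumerating GFP-positive cells with a laser-scanning microplate cytometer after 30 hours of treatment at 37 C.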
D1 antagonist: human D1 dopamine receptor antagonism. P21728. HEK293 TREx D1 cells, calcium flux, dopamine EC80; active compounds read low. activity change, negative = inhibition, % at 10 µM. actives 3.2% (n = 360,000); in the data active means activity change below about -30%
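HEK293 T-REx cells expressing inducible, force-coupled D1 receptor; no-wash Ca dye, 30–90 min RT. Cmpd → 180 s read at 1 Hz → EC80 DA → 180 s read.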
D1 ag: agonists of human D1 dopamine receptor | P21728 | HEK293 T-REx D1 cells, calcium flux, agonist mode | activation, % at 2 µM | actives 1% (n = 360,000)
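Tetracycline-induced HEK293 TREx D1 cells, force-coupled to calcium signalling, were dye-loaded with a no-wash calcium kit. Compound was pin-added after a 10 s baseline. Fluorescence was read kinetically at 1 cycle/s for 180 s, with calcium rises flagged as agonism.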
TRHR PAM: TRH receptor (human) allosteric enhancement; P34981; TRHR cells, fluo-8 calcium fluorescence, EC20 TRH enhancement; enhancement, % at 2 µM; actives 0.66% (n = 360,000); AID 493056; in the data active means enhancement above about 30%
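Enhancer read-out: after compound pinning and an initial kinetic agonist-mode read, an EC20 of TRH (10 nM final) was injected and fluo-8 calcium signal (Ex 480/Em 530) followed at 1 s/cycle for 100 cycles in TRHR-expressing cells.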
Each line names hits and unclear results; the compound was inactive in the other large screens; ! = a repeat was not active. This is a sample that favours compounds with a hit; in the whole collection about 4.6% have one here. Unless noted, no stated cut-off is given here; in the data, active means activation above about 30%; inactive means the rest.

CCC(=O)NC(=S)Nc1ccc(NC(=O)c2ccccc2[N+](=O)[O-])cc1	none
O=S(=O)(c1ccc2c(c1)OCCO2)N1CCC(n2cnc3cc(F)ccc32)CC1	D1 antagonist -46
CCCSCCCNC(=O)Cn1cc2c(n1)CCC(C)C2 (centres undefined)	none
Cc1cccc(C)c1NC(=O)C(=O)NCC(c1cccnc1)N1CCc2ccccc21 (centres undefined)	none
CCOc1ccc(C(=O)C(C)OC(=O)c2nc(Cl)ccc2Cl)cc1 (centres undefined)	D1 ag 35.2 (no result: Epigenetic reg)
O=C(COc1ccccc1)Nc1ccc(Cl)c(-c2nc3ncccc3o2)c1	D1 antagonist -43.7
COc1ccc(C)c2sc(N3CCCC3)nc12	D1 antagonist -37
CC(C)(C)c1ccc(C(=O)NCCCn2ccnc2)cc1	none (no result: Epigenetic reg)
O=c1c2cccc3c(N4CCOCC4)ccc(c32)c2nc3ccccc3n12	TRHR ag 51.1, Epigenetic reg 12.6µM, D1 ag 71.5
CC(NC(=O)c1cccc(S(=O)(=O)N2CCN(C)CC2)c1)c1ccc(Cl)cc1Cl (centres undefined)	D1 antagonist -45 (no result: Epigenetic reg)
CCOC(=O)c1sc2ccccc2c1NC(=O)c1coc2ccccc2c1=O	TRHR PAM 36.8
Cc1cccc(NC(=O)CCN2CC(C)OC(C)C2)c1 (centres undefined)	TRHR PAM 35
Cn1c(C(N)=O)cnc1Sc1ncc(C(F)(F)F)cc1Cl	D1 antagonist -47
CCC1CN(C(=O)N2CCC(C(=O)NCCc3ccccc3Cl)CC2)c2cc(C)ccc2O1 (centres undefined)	none
COc1ccc(OC)c(CCNC(=O)CCCn2c(=O)c3cccn3c3ccccc32)c1	none
COc1ccc(OC)c(-c2cc(C(=O)Nc3ccc(C)c(C)c3)no2)c1	none
CC1(C)CC(=O)C2=C(C1)O[C@@]1(CCCCN3C(=O)c4ccccc4C3=O)Cc3ccccc3C2O1	none (no result: Epigenetic reg)
Cc1c(NC(=O)c2ccccc2F)cccc1-c1nc2cccnc2s1	D1 antagonist -80
COc1cccc(-c2nc3ccccc3s2)c1O	none
O=C(Nc1ccccc1)Nc1cc(OCC(F)(F)F)cc(OCC(F)(F)F)c1	D1 antagonist -33
O=S(=O)(NCC(c1ccco1)S(=O)(=O)c1cccs1)c1ccc(F)c(C(F)(F)F)c1 (centres undefined)	none (no result: D1 antagonist)
COc1cccc(NC(=O)Cn2cc(C=O)c3ccccc32)c1	none (no result: Epigenetic reg)
CCOC(=O)c1c(NC(=O)COC)sc(C)c1C	none
COc1ccc(Cl)cc1NC(=O)Cn1c2ncccc2c(=O)n1-c1ccc(C)c(C)c1	none
O=C(Nc1ncccc1Cl)C1COc2ccccc2O1 (centres undefined)	D1 ag 47
CC1CCN(S(=O)(=O)c2ccc3c(ccn3CCC(=O)NCc3ccccc3F)c2)CC1	none
CN1CCN(S(=O)(=O)c2ccc(NC(=O)COc3ccccc3Cl)cc2)CC1	D1 antagonist -53
COc1ccccc1CNS(=O)(=O)c1cc2c3c(c1)CCN3C(=O)CC2	TRHR PAM 30!
CN1C(=O)CC[C@@H]1c1cccnc1	none (no result: D1 potentiator, TRHR ag, D1 antagonist, D1 ag, TRHR PAM)
COc1cccc(CN2CCc3ccc(NC(=O)CCc4ccc(C)cc4)cc3C2)c1O	D1 antagonist -31 (no result: Epigenetic reg)
O=C(Nc1ccc(Br)cc1)c1cc(S(=O)(=O)N2CCc3ccccc32)ccc1F	D1 antagonist -50
O=c1c2ccccc2nc(CSc2nnnn2-c2ccccc2)n1-c1ccccc1Cl	D1 antagonist -35.3
Cc1ccc(N2C(=O)CSC2c2cccnc2)c(Cl)c1 (centres undefined)	D1 antagonist -37
O=C(CSc1nc2ccccc2n1CC(=O)N1CCOCC1)N1CCCC1	D1 antagonist -32.0
CCc1sc(C(=O)NCCCn2ccnc2)cc1Br	TRHR PAM 31 (no result: Epigenetic reg)
CC(=O)Nc1ccc(S(=O)(=O)Nc2cccn(Cc3ccc(C)cc3)c2=O)cc1	TRHR PAM 33
CCc1ccccc1NC(=O)Nc1c[nH]c(=O)[nH]c1=O	none
C/C(=N\NC(=O)c1c(Cl)cnn1C)c1ccc(NC(=O)c2ccc(Br)o2)cc1	D1 antagonist -43 (no result: Epigenetic reg)
O=C(CN(c1ccccn1)S(=O)(=O)c1ccc(F)cc1)Nc1ccccc1	none
COc1ccc(C)cc1NC(c1nnc(-c2ccccc2)o1)c1ccc(F)cc1Cl (centres undefined)	none
COC(=O)c1ccccc1NC(=O)Cn1c(=O)n(CCCC(=O)NCCc2ccc(OC)c(OC)c2)c(=O)c2ccccc21	D1 antagonist -32
CCOC(=O)C(=CNc1ccc(Cl)cn1)C(=O)OCC	D1 antagonist -40.0
O=C(N/N=C/c1sc2ccccc2c1O)c1cccc2ccccc12	D1 ag 31.4
Cc1ccc(N2C(=O)c3ccc(C(=O)N4CCN(c5ccc(C)c(C)c5)CC4)cc3C2=O)cc1	none
CCc1ccc(NC(=O)CN2C(=O)C(c3ccc(F)cc3)=NC2(C)C)cc1	none
COC(=O)c1cc(S(=O)(=O)NCc2ccccc2OC)cn1C	D1 antagonist -48 (no result: Epigenetic reg)
Cc1cccc(NC(=O)Cc2ccc(-c3ccccc3)cc2)n1	none (no result: Epigenetic reg)
O=C(Nc1ccc(F)cc1)C(Sc1nc2ccccc2[nH]1)c1ccccc1 (centres undefined)	D1 antagonist -42
O=C1CC(c2ccccc2Cl)CC(O)=C1C=NCCCO (centres undefined)	TRHR PAM 34 (no result: Epigenetic reg)
CCOc1ccc(CNC(=O)CS(=O)(=O)Cc2nc(-c3ccc(OC)cc3)oc2C)cc1	none (no result: Epigenetic reg)
Cc1onc(-c2ccccc2)c1C(=O)NNC(=S)NC(=O)/C=C/c1ccccc1	D1 ag 34
CN(C)c1ccc(/C=C(\C#N)C(=O)Nc2nc3c(s2)CCN(Cc2ccccc2)C3)cc1	Epigenetic reg 7.9µM, D1 ag 68
COc1ccc2c(c1)CC(C(=O)NCCCN1CCN(c3ccccc3F)CC1)CO2 (centres undefined)	none
COc1ccc(OC)c(C(=O)COC(=O)CN2C(=O)NC3(CCCCC3C)C2=O)c1 (centres undefined)	TRHR PAM 33 (no result: Epigenetic reg)
COc1ccc(Br)cc1S(=O)(=O)NCc1ccccn1	none (no result: Epigenetic reg)
COc1ccccc1CNC(=O)CSC1=Nc2ccccc2N=C(c2ccc(F)cc2)C1	none
O=C(CCCCn1c(=O)c2ccccc2n(CC(=O)Nc2ccc(F)cc2F)c1=O)NCCc1ccccc1	D1 antagonist -38
O=C(NC1CCCCC1)C1CCN(S(=O)(=O)c2cccc3cccnc23)CC1	D1 antagonist -65
O=C(Nc1ccc(Br)cc1)c1ccc(F)c(S(=O)(=O)N2CCc3ccccc32)c1	none
c1ccc(Cn2c(NCc3ccco3)nc3ccccc32)cc1	D1 antagonist -36
Cc1ccc(Cn2c(SCc3ccc(C(=O)NCCc4ccccc4)cc3)nc3ccncc32)cc1	none
CCN(c1cccc(C)c1)S(=O)(=O)c1ccc(-c2ccc(=O)[nH]n2)o1	none (no result: Epigenetic reg)

Screening results as filed in PubChem BioAssay.
